# Results from the supplement of paper PMC4466140.
# B1: unnamed (peptide)
# chain: TTNRGPPPLPPRANV
# Experiments:
# Assay in all cases: SPOT peptide array binding signal intensity (averaged, normalized) (arbitrary units (background-subtracted, floor 0; scale differs between SH3 domains)); higher = stronger binding of the SH3 domain to the peptide
# [1] = target: AgAbp1
# In short: (§1)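 The binding signal is the normalized, background-subtracted spot intensity averaged over replicates; its arbitrary units differ between domains. It was obtained by incubating 10 μg/ml GST-fused SH3 domains from four yeast species overnight at 4°C in TBS-based blocking buffer on cellulose membranes with synthetic 15-mer peptides, cysteines replaced by serines, then detecting with anti-GST antibody, HRP anti-mouse secondary and luminol.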
# [2] = target: AgBbc1
# In short: as §1
# [3] = target: AgBem1-D1
# In short: as §1
# [4] = target: AgBzz1-D1
# In short: as §1
# [5] = target: AgBzz1-D2
# In short: as §1
# [6] = target: AgCyk3
# In short: as §1
# [7] = target: AgFus1
# In short: as §1
# [8] = target: AgHof1
# In short: as §1
# [9] = target: AgHse1
# In short: as §1
# [10] = target: AgLsb1
# In short: as §1
# [11] = target: AgLsb4
# In short: as §1
# [12] = target: AgMyo5
# In short: as §1
# [13] = target: AgNbp2
# In short: as §1
# [14] = target: AgRvs167
# In short: as §1
# [15] = target: AgSho1
# In short: as §1
# [16] = target: AgSla1-D1-D2
# In short: as §1
# [17] = target: AgSla1-D3
# In short: as §1
# [18] = target: CaAbp1-D1
# In short: as §1
# [19] = target: CaAbp1-D2
# In short: as §1
# [20] = target: CaBbc1
# In short: as §1
# [21] = target: CaBem1-D1
# In short: as §1
# [22] = target: CaBzz1-D1
# In short: as §1
# [23] = target: CaBzz1-D2
# In short: as §1
# [24] = target: CaCyk3
# In short: as §1
# [25] = target: CaFus1
# In short: as §1
# [26] = target: CaHof1
# In short: as §1
# [27] = target: CaHse1
# In short: as §1
# [28] = target: CaLsb1
# In short: as §1
# [29] = target: CaLsb4
# In short: as §1
# [30] = target: CaMyo5
# In short: as §1
# [31] = target: CaNbp2
# In short: as §1
# [32] = target: CaRvs167
# In short: as §1
# [33] = target: CaRvs167-3
# In short: as §1
# [34] = target: CaSho1
# In short: as §1
# [35] = target: CaSla1-D1-D2
# In short: as §1
# [36] = target: CaSla1-D3
# In short: as §1
# [37] = target: ScAbp1
# In short: as §1
binder,measurement,setting,value
B1,SPOT peptide array binding signal intensity,[1],2
same,SPOT peptide array binding signal intensity,[2],301
same,SPOT peptide array binding signal intensity,[3],53.5
same,SPOT peptide array binding signal intensity,[4],385
same,SPOT peptide array binding signal intensity,[5],144
same,SPOT peptide array binding signal intensity,[6],6
same,SPOT peptide array binding signal intensity,[7],≤ 0
same,SPOT peptide array binding signal intensity,[8],398
same,SPOT peptide array binding signal intensity,[9],35.5
same,SPOT peptide array binding signal intensity,[10],513
same,SPOT peptide array binding signal intensity,[11],4310
same,SPOT peptide array binding signal intensity,[12],394
same,SPOT peptide array binding signal intensity,[13],4.5
same,SPOT peptide array binding signal intensity,[14],1710
same,SPOT peptide array binding signal intensity,[15],≤ 0
same,SPOT peptide array binding signal intensity,[16],≤ 0
same,SPOT peptide array binding signal intensity,[17],4
same,SPOT peptide array binding signal intensity,[18],19
same,SPOT peptide array binding signal intensity,[19],≤ 0
same,SPOT peptide array binding signal intensity,[20],590
same,SPOT peptide array binding signal intensity,[21],28
same,SPOT peptide array binding signal intensity,[22],6090
same,SPOT peptide array binding signal intensity,[23],2120
same,SPOT peptide array binding signal intensity,[24],10.5
same,SPOT peptide array binding signal intensity,[25],22.5
same,SPOT peptide array binding signal intensity,[26],101
same,SPOT peptide array binding signal intensity,[27],73
same,SPOT peptide array binding signal intensity,[28],9
same,SPOT peptide array binding signal intensity,[29],4530
same,SPOT peptide array binding signal intensity,[30],6.25
same,SPOT peptide array binding signal intensity,[31],35
same,SPOT peptide array binding signal intensity,[32],1980
same,SPOT peptide array binding signal intensity,[33],≤ 0
same,SPOT peptide array binding signal intensity,[34],0.5
same,SPOT peptide array binding signal intensity,[35],436
same,SPOT peptide array binding signal intensity,[36],1.5
same,SPOT peptide array binding signal intensity,[37],12
